Our source for the PBM binding z-score values is the supplement of paper PMC6555819.

For one experiment, the system named is PXR homodimer (NR concentration 270 nM). Briefly: PBM binding z-score (relative to random genomic background probes); higher = stronger binding; sequences stand for … in GC…GCGATTGACAGCGTAGAATGAAGG
The method, boiled down:
(§1)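 Regression normalization was applied to scanned fluorescence from custom Agilent 4×180K protein-binding microarrays. Before scanning, arrays were incubated 1 h with ligand-free nuclear receptor dimers, and binding was detected with antibodies against each partner (one per run). Binding z-scores use the random background probes as reference.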
For the sequence GATACAGGGTCAGCTAGAGGCCTGAGTATGGAAA, the PBM binding z-score was -0.266.

The sequence CTCGAAAGGTCGTGCTCAGGTGAGCATACCAAAC gave a PBM binding z-score of -0.196.

Regarding CGTCCAAGGTCAAAGGTCAGTGAGGAGATGACGG, the PBM binding z-score is 2.54.

In turn, GATGCTAGGTCAACTGATGGTCAGCTAAAGCTCG had a PBM binding z-score of -0.415.

In the case of AGATTGAGGTTATTAAGATCAGGGAATTGCGGTC, the PBM binding z-score worked out at 0.669.

The sequence CGTCCAAGGCCAATGCTAGGTCAGTGAAAGCATT had a PBM binding z-score of -0.267.

GAAACAGGGTCAAGGCCAGAGTACGCGTATTGAT showed a PBM binding z-score of 0.162.

In turn, CCGCCTAGGTCAGGGCCAGTATAGGAGGAACGTT returned a PBM binding z-score of -0.663.

The sequence CCGAGTAGGTTAGGGGGCATTCAGGCAACGGTGA gave a PBM binding z-score of 1.47.

As to ACTCGGAGGACAACGGTCAGAGCTACGCCAGTGA, the PBM binding z-score was -0.446.

For CGTCAAAGTTCAACTAAGGTAACGTACAGCACGC, the PBM binding z-score came to 4.77.

In turn, GCGACTGGGGCATCAGCAGGTTACAATAACTTAA gave a PBM binding z-score of -0.126.

The sequence TCTCGGAAGACACGAAAGGTCAGAGCTCGACATC registered a PBM binding z-score of 0.388.

Take TCGAGAAGGTTAGTCGGGGCATTCAGCCAACATA: the PBM binding z-score is 0.434.

AGAATGAGGTTATACGTAGATCAGGGAGGAAAGT registered a PBM binding z-score of 0.618.

The sequence ATATGTAGGTTATCGGGCCATTCAGTTTGCGCAT registered a PBM binding z-score of 1.06.

As for TATACAGGGTAAAAGGCCAGAGTACGAATGTCGA, the PBM binding z-score came to 0.409.

Turning to CCTGCTAGGTAAATGGTCAGCTAAAGCAGCTCGC, the PBM binding z-score is -0.537.

Sequence TCTAATTGGTCAAAGGTCACACACTCGAAATGCG returned a PBM binding z-score of 1.5.

Sequence TCATATAGGTTAATGCTAGGTGAAAGTCCGATCT returned a PBM binding z-score of 0.465.

TAGCCTAGGTCAGATCGGCCCAGTATACGCTATA had a PBM binding z-score of -0.754.

As to CAAACTAGGTAACAGAGGTCAAAGTCCGTGCGTA, the PBM binding z-score turned out to be 3.25.

In the case of CCTTACGGGTCACTGACAGGTTACAGCATTTGGA, the PBM binding z-score is 0.0317.

CCAGACAGGTGAAAAGTAACTCAGTCTGGTACGC returned a PBM binding z-score of -0.142.

ATCTCTAGGTAACCAAGATCAGTGAATGCCGAAC returned a PBM binding z-score of 0.344.

For the sequence CCTACTGAGCCAAAGGTCATTGATTCCAATGCTC, the PBM binding z-score came out at 2.67.

With GCGACTGGGGCATCAGAAGGTTACCATAACTTAA, the PBM binding z-score is -0.271.

On to ATCTATAGGTAACCAAGTTCAGTGAATGCCGAAC, for which the PBM binding z-score is 2.08.

CCAGACAGGTGAGAAGGCAACTCAGCCTCGATTA registered a PBM binding z-score of -0.133.

CCAGTCAGGTGAGAAGGTAACTCAGCCTCGATTA registered a PBM binding z-score of -0.000389.

For the sequence TCGACTAGGTTAGTCGGGGCATTCAGCCAACATA, the PBM binding z-score is -0.422.

For the sequence CGTCCAAGTTCAACTAAGGTAACGTAAAGCACGC, the PBM binding z-score was 2.78.

As for AATACAGGGGCACTAGGCCAGAGTAGGTACGAAT, the PBM binding z-score was -0.158.

On to CCTGCTAGGTCATGGACAGCTAATCTACAGTATG, for which the PBM binding z-score is -0.443.

In turn, GCTAGTTGGGCAGTAAAAGGTCACACACCGGTCG showed a PBM binding z-score of 1.13.

Sequence TCAGACGGGTGAAGGTAACTCAGGTACGCAGTCG yielded a PBM binding z-score of -0.137.

The sequence ATCTCTAGGTACGACTCAGTTCAGTGAAGAACGC had a PBM binding z-score of 1.82.

GCGACTGGGGCATAGCAGGTTACCATAAGGTTGG came in with a PBM binding z-score of -0.519.

CGTCAAAGTTCAACTAAGGTAACGTAAAGCACGC returned a PBM binding z-score of 3.56.

In turn, TCAGACAGGTGAACGTAACTCAGGTACGCAGTCG displayed a PBM binding z-score of 0.448.

The next experiment concerns RARa:RXR (NR concentration 270 nM, RXRa partner concentration 90 nM). The description is as above. The method, boiled down: as §1
The sequence GATACAGGGTCAGCTAGAGGCCTGAGTATGGAAA returned a PBM binding z-score of 2.75.

CTCGAAAGGTCGTGCTCAGGTGAGCATACCAAAC gave a PBM binding z-score of 4.74.

Turning to CGTCCAAGGTCAAAGGTCAGTGAGGAGATGACGG, the PBM binding z-score worked out at 8.87.

In turn, GATGCTAGGTCAACTGATGGTCAGCTAAAGCTCG showed a PBM binding z-score of 2.58.

For AGATTGAGGTTATTAAGATCAGGGAATTGCGGTC, the PBM binding z-score was found to be 1.33.

Consider CGTCCAAGGCCAATGCTAGGTCAGTGAAAGCATT, for which the PBM binding z-score came out at 0.552.

The sequence GAAACAGGGTCAAGGCCAGAGTACGCGTATTGAT had a PBM binding z-score of 4.58.

Sequence CCGCCTAGGTCAGGGCCAGTATAGGAGGAACGTT came in with a PBM binding z-score of 1.47.

In the case of CCGAGTAGGTTAGGGGGCATTCAGGCAACGGTGA, the PBM binding z-score turned out to be 2.41.

On to ACTCGGAGGACAACGGTCAGAGCTACGCCAGTGA, for which the PBM binding z-score is -0.355.

Sequence CGTCAAAGTTCAACTAAGGTAACGTACAGCACGC gave a PBM binding z-score of 4.72.

Sequence GCGACTGGGGCATCAGCAGGTTACAATAACTTAA gave a PBM binding z-score of 0.651.

In the case of TCTCGGAAGACACGAAAGGTCAGAGCTCGACATC, the PBM binding z-score was found to be 4.27.

TCGAGAAGGTTAGTCGGGGCATTCAGCCAACATA: the PBM binding z-score amounted to 0.664.

In turn, AGAATGAGGTTATACGTAGATCAGGGAGGAAAGT registered a PBM binding z-score of 1.66.

In turn, ATATGTAGGTTATCGGGCCATTCAGTTTGCGCAT came in with a PBM binding z-score of 0.558.

TATACAGGGTAAAAGGCCAGAGTACGAATGTCGA returned a PBM binding z-score of 0.32.

In turn, CCTGCTAGGTAAATGGTCAGCTAAAGCAGCTCGC returned a PBM binding z-score of -0.118.

Take TCTAATTGGTCAAAGGTCACACACTCGAAATGCG: the PBM binding z-score was 7.91.

With TCATATAGGTTAATGCTAGGTGAAAGTCCGATCT, the PBM binding z-score came out at 1.52.

Sequence TAGCCTAGGTCAGATCGGCCCAGTATACGCTATA returned a PBM binding z-score of 0.84.

Take CAAACTAGGTAACAGAGGTCAAAGTCCGTGCGTA: the PBM binding z-score amounted to 6.67.

Sequence CCTTACGGGTCACTGACAGGTTACAGCATTTGGA returned a PBM binding z-score of 4.5.

In turn, CCAGACAGGTGAAAAGTAACTCAGTCTGGTACGC displayed a PBM binding z-score of 0.133.

Consider ATCTCTAGGTAACCAAGATCAGTGAATGCCGAAC, for which the PBM binding z-score amounted to 0.377.

For the sequence CCTACTGAGCCAAAGGTCATTGATTCCAATGCTC, the PBM binding z-score is 5.91.

As for GCGACTGGGGCATCAGAAGGTTACCATAACTTAA, the PBM binding z-score was 0.988.

Consider ATCTATAGGTAACCAAGTTCAGTGAATGCCGAAC, for which the PBM binding z-score amounted to 0.857.

Sequence CCAGACAGGTGAGAAGGCAACTCAGCCTCGATTA registered a PBM binding z-score of -0.209.

Sequence CCAGTCAGGTGAGAAGGTAACTCAGCCTCGATTA displayed a PBM binding z-score of 0.355.

Sequence TCGACTAGGTTAGTCGGGGCATTCAGCCAACATA had a PBM binding z-score of 0.0483.

The sequence CGTCCAAGTTCAACTAAGGTAACGTAAAGCACGC showed a PBM binding z-score of 2.38.

In turn, AATACAGGGGCACTAGGCCAGAGTAGGTACGAAT yielded a PBM binding z-score of -0.2.

For CCTGCTAGGTCATGGACAGCTAATCTACAGTATG, the PBM binding z-score turned out to be 2.53.

The sequence GCTAGTTGGGCAGTAAAAGGTCACACACCGGTCG displayed a PBM binding z-score of 6.26.

In turn, TCAGACGGGTGAAGGTAACTCAGGTACGCAGTCG returned a PBM binding z-score of 0.411.

ATCTCTAGGTACGACTCAGTTCAGTGAAGAACGC registered a PBM binding z-score of 0.363.

In turn, GCGACTGGGGCATAGCAGGTTACCATAAGGTTGG displayed a PBM binding z-score of 0.4.

Take CGTCAAAGTTCAACTAAGGTAACGTAAAGCACGC: the PBM binding z-score amounted to 4.67.

TCAGACAGGTGAACGTAACTCAGGTACGCAGTCG came in with a PBM binding z-score of 0.752.
